In PubChem BioAssay (NCATS):
Records with an inconclusive call do not appear. A number with no mark means an inactive call. Calls of active or inactive are those of the source. Calls come from the whole dose curve; as a rule, active = well fitted inhibition curve with a large enough effect; inconclusive = small, poorly fitted or top-dose-only effect; inactive = no such curve, though single readings can be large or run the other way.

test: qHTS Screen of the MIPE 4.0 Collection Against Ewings Sarcoma (EW8) (AID 1259255); conditions: EW8 Ewing sarcoma viability, CellTiter-Glo, 48 h; series mostly up to 45.8 µM; viability: at the top concentration; note: nearly all actives have a fitted effect of over 35% in size;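 for viability: 100% = DMSO-treated cells and 0% = medium-only wells without cells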
From the text: There is a large unmet medical need for treatments for Ewing sarcoma, a pediatric sarcoma. We sought to identify compounds that inhibited Ewing sarcoma cells in vitro with the goal to then test promising drugs in two drug combinations in vitro to look for synergistic drug combinations. Promising combinations would then proceed to additional validation, including in vivo testing.
Using the NCATS developed oncology compound library called the Mechanism of Interrogation Plate (MIPE), four Ewing sarcoma cell lines were evaluated (TC32, TC71, RDES, EW8). Compounds, in a 12-point titration series, were incubated with cells for 48 hours and the read out was cell viability (CellTiter-Glo from Promega). These initial experiments were used to select appropriate concentrations of each single agent for subsequent two-drug matrix combinations such that the concentrations in the matrices would span both activity and non-activity.
Cells, in the log phase of growth, were seeded in 5 uL of RPMI plus 5% FBS, […] L-glutamine, 100 U/ml penicillin and 100 ug/ml streptomycin into 1536-well solid-bottom white tissue culture treated Greiner Bio One Plates (789173-F) using a MultiDrop Combi (Thermofisher Scientific) dispenser and a small sterile cassette. One column was media alone to be used as a :"no cells" control. The plates were then covered with sterilized stainless steel gasketed lids from Kalypsys. After allowing cells to attach for 4 hours, 23 nL of test compound or control (negative control DMSO and positive control 9.2 uM Bortezomib-final) were added from a 1536-well polypropylene compound source plate to each well using a 1536 head pin tool from Kalypsys. Cells were then incubated for 48 hours at 37C, 95% relative humidity and 5% CO2. After 48 hours, plates were removed from the incubator and 3 uL of CellTiter-Glo (Promega) was added using an Aurora Flying Reagent Dispenser Bioraptor. Plates were incubated at room temperature for 10 minutes prior to reading the luminescence on the Viewlux (PerkinElmer). The relative luciferase units are used to calculate the percent activity using the activity of DMSO in the cells and no cells columns for normalization of no inhibition and full inhibition respectively.
Potency is the fitted concentration of half-maximal effect.

**Q.** Which Potency does the source give for CC(=CC(=O)Nc1ccccc1C(=O)O)c1ccc2ccccc2c1 here?
**A.** The Potency was 10.5 µM (active).

**Q.** For CCCCOc1ccc(C(=O)Nc2ccc(F)cc2F)cc1, which “viability” value is on record?
**A.** Its value is 118%.

**Q.** Which “viability” value does the source give for N#CC(=C(O)c1ccc(Cl)cc1Cl)c1nc2cc(Cl)ccc2c(=O)[nH]1 here?
**A.** The value was 115%.

**Q.** Which “viability” value does the source give for CCCCCCCCCCCC(CC1OC(=O)C1CCCCCC)OC(=O)C(CC(C)C)NC=O (stereo not given) here?
**A.** The value was 120%.

**Q.** Which Potency does the source give for O=C(Nc1nnc(-c2ccco2)o1)c1cc(-c2ccccc2)nc2ccccc12 here?
**A.** The Potency was 23.5 µM (active).

**Q.** With COc1ccc2cc([S+]([O-])Cc3ncc(C)c(OC)c3C)nc2c1 as the compound, how does the “viability” value read?
**A.** The value was 95.4%.

**Q.** For NC1=N[C@H]2[C@H](CS[C@H]2CCCCC(=O)O)N1, which “viability” value is on record?
**A.** The value was 127% [at 23.2 µM].

**Q.** Which “viability” value does the source give for C=C1C[C@@]2(O)O[C@@]3(C[C@H]2C(C)C)[C@H](C)CC[C@H]13 here?
**A.** The value was 121%.

**Q.** With C[C@]12C=CC(=O)N[C@@H]1CC[C@H]1[C@H]3CC[C@@H](C(=O)Nc4cc(C(F)(F)F)ccc4C(F)(F)F)[C@@]3(C)CC[C@@H]12 as the compound, how does the “viability” value read?
**A.** Its value is 101%.

**Q.** Which Potency does the source give for O=C1NCCc2[nH]c(-c3ccncc3)cc21 here?
**A.** The Potency was 3.32 µM (active).

**Q.** Which Potency does the source give for CN1CCc2c(c3ccccc3n2Cc2ccc(C(=O)NO)cc2)C1 here?
**A.** The Potency was 13.2 µM (active).

**Q.** With CCOC(=O)[C@H](CCc1ccccc1)N[C@@H](C)C(=O)N1[C@@H](C(=O)O)C[C@H]2CCC[C@@H]21 as the compound, how does the Potency read?
**A.** Its Potency is 18.7 µM (active).

**Q.** With CS[C@H]1SC[C@@H]2C(=O)N(C)[C@H](C(C)C)C(=O)OC[C@H](NC(=O)c3cnc4ccccc4n3)C(=O)N[C@H](C)C(=O)N(C)[C@@H]1C(=O)N(C)[C@H](C(C)C)C(=O)OC[C@H](NC(=O)c1cnc3ccccc3n1)C(=O)N[C@H](C)C(=O)N2C as the compound, how does the Potency read?
**A.** Its Potency is 0.0019 µM (active).

**Q.** Which Potency does the source give for O=C(C=CC#Cc1cccc(NS(=O)(=O)c2ccccc2)c1)NO here?
**A.** Its Potency is 0.935 µM (active).

**Q.** With Cn1cc(C=CC(=O)c2cccc(F)c2)cc1C=CC(=O)NO as the compound, how does the Potency read?
**A.** Its Potency is 16.6 µM (active).

**Q.** Which Potency does the source give for c1cncc(CN2CCC(n3ncc4c(N5CCOCC5)nc(-c5ccc6[nH]ccc6c5)nc43)CC2)c1 here?
**A.** Its Potency is 6.62 µM (active).

**Q.** Which Potency does the source give for CCc1c(O)cc(O)c(C(=O)c2ccc(OCCN3CCOCC3)c(OC)c2)c1CC(=O)N(CCOC)CCOC here?
**A.** Its Potency is 1.05 µM (active).

**Q.** With O=c1ccn([C@@H]2O[C@H](CO)[C@H](O)[C@@H]2F)c(=O)[nH]1 as the compound, how does the Potency read?
**A.** The Potency was 26.4 µM (active).

**Q.** For CN1[C@H]2CC(OC(=O)[C@@H](CO)c3ccccc3)C[C@H]1[C@H]1O[C@H]12 (stereo not given in full), which “viability” value is on record?
**A.** The value was 117% [at 23.2 µM].

**Q.** Which “viability” value does the source give for COc1ccc(Nc2nccc(NCCO)n2)cc1 here?
**A.** Its value is 114%.

**Q.** Which “viability” value does the source give for CC(=O)C1=C(O)C=C2Oc3c(C(C)=O)c(O)c(C)c(O)c3C2(C)C1=O (stereo not given) here?
**A.** The value was 114%.

**Q.** Which “viability” value does the source give for Cc1cc(C(=O)NOCCO)c(Nc2ccc(I)cc2F)n(C)c1=O here?
**A.** The value was 111%.

**Q.** For COc1cccc2c1C(=O)c1c(O)c3c(c(O)c1C2=O)C[C@@](O)(C(C)=O)C[C@H]3O[C@H]1C[C@H](N)[C@H](O)[C@H](C)O1, which Potency is on record?
**A.** The Potency was 0.0526 µM (active).

**Q.** Which Potency does the source give for COc1ccc(C[C@@H](C)[C@@H](C)Cc2ccc(OC)c(OC)c2)cc1OC here?
**A.** The Potency was 1.18 µM (active).

**Q.** With CN(C)c1ccc(C(=O)NCCCCCCC(=O)NO)cc1 as the compound, how does the Potency read?
**A.** The Potency was 0.526 µM (active).

**Q.** For C=C(C)[C@@H]1CC[C@]2(C)CC[C@]3(C)[C@H](CC[C@@H]4[C@@]5(C)CC[C@H](O)C(C)(C)[C@H]5CC[C@]43C)[C@@H]12, which “viability” value is on record?
**A.** Its value is 123%.

**Q.** Which “viability” value does the source give for CC(=O)N[C@H]1[C@@H]([C@H](O)[C@H](O)CO)OC(C(=O)O)=C[C@@H]1N=C(N)N here?
**A.** The value was 119%.

**Q.** With CN(C)c1ccc2cc(C(=O)N[C@@H](CCCN=C(N)CCl)C(=O)NCc3ccccc3)ccc2c1 as the compound, how does the Potency read?
**A.** Its Potency is 9.35 µM (active).

**Q.** With CN(N=O)C(=O)N[C@H]1C(O)OC(CO)[C@@H](O)[C@H]1O (stereo not given in full) as the compound, how does the “viability” value read?
**A.** The value was 119%.

**Q.** Which Potency does the source give for CNC(=O)Nc1ccc(-c2nc(N3CC4CCC(C3)O4)c3cnn(C4CCC5(CC4)OCCO5)c3n2)cc1 here?
**A.** The Potency was 0.0132 µM (active).

**Q.** With CC(C)Oc1ccc(C(=O)N[C@H](CNC(=O)CN(C)C)Cc2ccc(-c3cn4cccc([C@H](C)O)c4n3)cc2)cc1Cl as the compound, how does the Potency read?
**A.** The Potency was 0.235 µM (active).

**Q.** Which Potency does the source give for COc1ccc(S(=O)(=O)Nc2cc(-c3c(O)ccc4ccccc34)c(O)c3ccccc23)cc1 here?
**A.** The Potency was 4.18 µM (active).

**Q.** For CN[C@H](CC(C)C)C(=O)N[C@H]1C(=O)N[C@@H](CC(N)=O)C(=O)N[C@@H]2C(=O)N[C@H]3C(=O)N[C@H](C(=O)N[C@H](C(=O)O)c4cc(O)cc(O)c4-c4cc3ccc4O)[C@H](O)c3ccc(c(Cl)c3)Oc3cc2cc(c3O[C@@H]2O[C@H](CO)[C@@H](O)[C@H](O)[C@@H]2O[C@H]2C[C@](C)(N)[C@H](O)[C@H](C)O2)Oc2ccc(cc2Cl)[C@H]1O, which “viability” value is on record?
**A.** Its value is 110%.

**Q.** Which Potency does the source give for COC(=O)C1C2CC3c4[nH]c5cc(OC)ccc5c4CCN3CC2CC(OC(=O)c2cc(OC)c(OC)c(OC)c2)C1OC (stereo not given) here?
**A.** The Potency was 2.96 µM (active).

**Q.** With C[C@@]12C[C@@]3(O)O[C@@H](O1)[C@]1(COC(=O)c4ccccc4)[C@@H]3C[C@@]12O[C@@H]1O[C@H](CO)[C@@H](O)[C@H](O)[C@@H]1O as the compound, how does the “viability” value read?
**A.** Its value is 122%.

**Q.** For Nc1nc2c(c(=O)[nH]1)N(C=O)[C@H](CNc1ccc(C(=O)N[C@@H](CCC(=O)O)C(=O)O)cc1)CN2, which “viability” value is on record?
**A.** Its value is 121%.

**Q.** For Nc1nc(=O)n([C@H]2C[C@H](O)[C@@H](CO)O2)cc1F, which Potency is on record?
**A.** The Potency was 0.0662 µM (active).

**Q.** Which Potency does the source give for Cc1ccc(-n2[nH]c(C)c(N=Nc3cccc(-c4cccc(C(=O)O)c4)c3O)c2=O)cc1C here?
**A.** The Potency was 18.7 µM (active).

**Q.** With Nc1nc(=O)n([C@H]2CSC(CO)O2)cc1F (stereo not given in full) as the compound, how does the “viability” value read?
**A.** Its value is 104%.

**Q.** Which Potency does the source give for C=CC(=O)Nc1ccc2ncnc(Nc3ccc(OCc4cccc(F)c4)c(Cl)c3)c2c1 here?
**A.** Its Potency is 2.09 µM (active).
